Laboratory results reported in PubChem BioAssay AID1578 (Sanford-Burnham Center for Chemical Genomics, 2009).
About 3,000 (1%) of roughly 290,000 compounds were called active. Many of the other results were omitted from the sample, so actives are more common in it than they were. Values without a mark were called inactive. Rule as the data show it: active = inhibition mostly above about 36% (no sharp cut-off); inactive = mostly below about 34%.

Experiment: inhibition of NOD1-driven NF-kB reporter – cell-based, luminescence, uHTS, primary screen (AID 1578);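 also: HEK-293T reporter cells stimulated with the NOD1 agonist gamma-tri-DAP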
Conditions: NOD1-driven NF-kB luciferase reporter cells, at 4 µM, stronger effect = higher value

**Q.** Which inhibition does the source give for `COc1ccccc1N(C(=O)c1ccco1)C(C(=O)NC1CCCC1)c1ccc(N2CCOCC2)cc1` (stereo not drawn) here?
**A.** Its inhibition is 37.6%.

**Q.** With `CCOC(=O)CSc1ccc(-c2nc3cc(C)c(C)cc3[nH]2)cn1` as the molecule, how does the inhibition read?
**A.** Its inhibition is -40.2%.

**Q.** With `CCCc1sc(N/N=C/c2ccccn2)nc1-c1ccc(Br)cc1` as the molecule, how does the inhibition read?
**A.** Its inhibition is -37.7%.

**Q.** For `CC(C)C(NS(=O)(=O)c1cccc2nsnc12)C(=O)NC1CCCCC1` (stereo not drawn), which inhibition is on record?
**A.** The inhibition was -5.2%.

**Q.** Which inhibition does the source give for `CC(=O)c1sc(N/N=C\c2cccc(Br)c2)nc1C` here?
**A.** Its inhibition is 3.9%.

**Q.** Which inhibition does the source give for `Cc1cc(C(=O)CSc2nnc(-c3ccco3)o2)c(C)n1CC1COc2ccccc2O1` (stereo not drawn) here?
**A.** The inhibition was 43.4%.

**Q.** Which inhibition does the source give for `O=c1c2cc(NC(=S)N3CCCCC3)ccc2nc2n1CCCCC2` here?
**A.** Its inhibition is -32.7%.

**Q.** With `Cc1ccc(Cn2c3ccccc3c3cn[nH]c(=O)c32)cc1` as the molecule, how does the inhibition read?
**A.** The inhibition was 59.1% (active).

**Q.** With `CCn1c(O)c(N=Nc2ccc3ccccc3n2)c2ccccc21` as the molecule, how does the inhibition read?
**A.** Its inhibition is -7.9%.

**Q.** Which inhibition does the source give for `Cc1ccc(S(=O)(=O)CCC(=O)OCC(=O)c2c[nH]c3ccccc23)cc1` here?
**A.** Its inhibition is 17.3%.

**Q.** For `N#Cc1cnc(SCC(=O)NNC(=O)COc2cccc3ccccc23)nc1N`, which inhibition is on record?
**A.** Its inhibition is -19.9%.

**Q.** For `O=C(NCc1nc(-c2ccc(C(F)(F)F)cc2)no1)Nc1ccc(F)cc1F`, which inhibition is on record?
**A.** Its inhibition is 3.8%.

**Q.** Which inhibition does the source give for `O=C(/C=C/Nc1ccc(F)cc1F)c1ccco1` here?
**A.** Its inhibition is -11.6%.

**Q.** With `O=C(O)c1ccc(S(=O)(=O)NCC2CCCCC2)cc1` as the molecule, how does the inhibition read?
**A.** Its inhibition is -9.7%.

**Q.** With `CCn1nc(C)cc1-c1nnc(Sc2ncc([N+](=O)[O-])s2)n1C` as the molecule, how does the inhibition read?
**A.** Its inhibition is 35.4% (active).

**Q.** With `CC/C=C/C(=O)N1CC2(CC(c3cccc(NC(=O)CC(c4ccccc4)c4ccccc4)c3)=NO2)C[C@@H]1C(N)=O` (stereo partly drawn) as the molecule, how does the inhibition read?
**A.** Its inhibition is -0.2%.

**Q.** Which inhibition does the source give for `O=C(Nc1ccc(N2CCN(C(=O)c3ccccc3)CC2)cc1)c1ccc2c(c1)OCCO2` here?
**A.** The inhibition was 31.2%.

**Q.** For `O=C(c1ccc([N+](=O)[O-])cc1)N1CCSC1c1ccccc1` (stereo not drawn), which inhibition is on record?
**A.** The inhibition was -13.8%.

**Q.** With `CCOCCOC(=O)Cn1cnc2scc(-c3ccc(C)cc3)c2c1=O` as the molecule, how does the inhibition read?
**A.** Its inhibition is -15.2%.

**Q.** With `COc1ccc(CNCc2cccc(Oc3ccccc3)c2)cc1` as the molecule, how does the inhibition read?
**A.** Its inhibition is 65.8% (active).

**Q.** Which inhibition does the source give for `COCc1cc(S(=O)c2ccc(Cl)cc2)nc(C)n1` (stereo not drawn) here?
**A.** Its inhibition is 84.6% (active).

**Q.** With `COc1cc(NC(=O)[C@H](C)NC(=O)N2CCn3c2nc2ccccc23)cc(OC)c1` as the molecule, how does the inhibition read?
**A.** Its inhibition is 5.6%.

**Q.** With `c1ccc(CN(Cc2ccccc2)c2ncnc3c2nnn3Cc2ccccc2)cc1` as the molecule, how does the inhibition read?
**A.** Its inhibition is -2.6%.

**Q.** With `CN(Cc1ccccc1)C(=O)c1cc(=O)[nH]c2ccccc12` as the molecule, how does the inhibition read?
**A.** Its inhibition is 6.3%.

**Q.** With `COc1cc2c(cc1OC)C(c1ccc(-c3ccccc3Cl)o1)=NCC2` as the molecule, how does the inhibition read?
**A.** Its inhibition is 75.2% (active).

**Q.** With `CCCCCC1CC(=O)N(Cc2ccc(Cl)cc2)C(=O)N1` (stereo not drawn) as the molecule, how does the inhibition read?
**A.** The inhibition was 7.7%.

**Q.** With `O=C(N/N=C/c1ccccc1)c1ccc(-c2ccccc2)cc1` as the molecule, how does the inhibition read?
**A.** Its inhibition is -17.2%.

**Q.** Which inhibition does the source give for `Nc1[nH]n2c(=O)cc(-c3ccccc3)nc2c1N=Nc1ccc(S(N)(=O)=O)cc1` here?
**A.** Its inhibition is -26%.

**Q.** With `Cc1ccc2[nH]c(C)c(/C=C/c3cc[n+](C)cc3)c2c1` as the molecule, how does the inhibition read?
**A.** The inhibition was 5.6%.

**Q.** For `Cc1ccc(NC(=O)c2cc(C)nc3ccccc23)c(C)c1`, which inhibition is on record?
**A.** The inhibition was -34.7%.

**Q.** Which inhibition does the source give for `CCOc1ccc(S(=O)(=O)Nc2cc(F)ccc2F)c2cccnc12` here?
**A.** Its inhibition is -15.4%.

**Q.** With `Oc1c(Cl)cc(Cl)cc1/C=N/NC(=S)NC1CC2C=CC1C2` (stereo not drawn) as the molecule, how does the inhibition read?
**A.** The inhibition was 26.6%.

**Q.** Which inhibition does the source give for `COc1ccc(NC(=O)c2ccccn2)cc1S(=O)(=O)N1CCOCC1` here?
**A.** Its inhibition is -33.7%.

**Q.** For `O=C(O)c1cccc(Nc2c3ccccc3nc3ccccc23)c1`, which inhibition is on record?
**A.** The inhibition was -9%.

**Q.** For `Cn1c2ccccc2c(=O)c2cc(C#CC3(O)CCCCC3)ccc21`, which inhibition is on record?
**A.** The inhibition was 35%.

**Q.** Which inhibition does the source give for `COc1ccc(N(CC(=O)Nc2ccc3c(c2)OCCO3)S(C)(=O)=O)c(OC)c1` here?
**A.** Its inhibition is -7.6%.

**Q.** With `CC(C)(C)c1ccc(/C=N/Nc2cccc(C(=O)O)c2)cc1` as the molecule, how does the inhibition read?
**A.** The inhibition was -13.1%.

**Q.** For `CC(=O)c1sc(Nc2nc3ccc(F)cc3s2)nc1C`, which inhibition is on record?
**A.** Its inhibition is -20.9%.

**Q.** For `COc1ccc2[nH]c3c(c2c1)CCC/C3=N\N`, which inhibition is on record?
**A.** Its inhibition is -3.8%.

**Q.** With `CCSc1nc2ccc(OC)cc2cc1C#N` as the molecule, how does the inhibition read?
**A.** The inhibition was -45.3%.

**Q.** For `Cc1ccc(-c2nnn(CC(=O)N(Cc3ccccc3F)C(C(=O)NC3CCCC3)c3ccncc3)n2)o1` (stereo not drawn), which inhibition is on record?
**A.** Its inhibition is -44.1%.

**Q.** With `COc1ccc(Oc2nccc(OC)c2C#N)cc1` as the molecule, how does the inhibition read?
**A.** The inhibition was -18.4%.

**Q.** For `COCCNC(=S)N(CCc1c(C)[nH]c2ccccc12)Cc1ccco1`, which inhibition is on record?
**A.** Its inhibition is -30.2%.

**Q.** With `COc1cc(C(=O)NCCCc2nc3ccccc3n2Cc2cc(C)ccc2C)cc(OC)c1OC` as the molecule, how does the inhibition read?
**A.** Its inhibition is 68.1% (active).

**Q.** Which inhibition does the source give for `COc1ccccc1-[n+]1c(C)cc(/C=C2\Sc3ccccc3N2C)cc1C` here?
**A.** Its inhibition is 28.9%.

**Q.** With `O=C(/C=C/c1ccccc1)NCCc1ccc2c(c1)OCCO2` as the molecule, how does the inhibition read?
**A.** The inhibition was -27.8%.

**Q.** For `S=c1nc(NCCc2ccccc2Cl)c2ccccc2[nH]1`, which inhibition is on record?
**A.** The inhibition was -4%.

**Q.** Which inhibition does the source give for `COc1ccc(C(=O)NC2CCN(CC(=O)NCc3ccccc3F)CC2)cc1` here?
**A.** Its inhibition is -30.3%.

**Q.** With `O=[N+]([O-])c1ccc(CN2CCCCCC2)cc1` as the molecule, how does the inhibition read?
**A.** Its inhibition is -21%.

**Q.** Which inhibition does the source give for `N#Cc1ccccc1NC(=O)c1ccc2c(Cl)c3c(nc2c1)CCCC3` here?
**A.** The inhibition was 66.5% (active).

**Q.** Which inhibition does the source give for `CC(=O)C1=C(O)C(=O)N(CCc2ccccc2)C1c1ccccc1[N+](=O)[O-]` (stereo not drawn) here?
**A.** Its inhibition is -12%.

**Q.** With `Cc1cccc(C)c1NC(=O)C1C2C=CC(C2)C1C(=O)O` (stereo not drawn) as the molecule, how does the inhibition read?
**A.** Its inhibition is -40.2%.

**Q.** Which inhibition does the source give for `COc1ccc(OCc2cccc(C(=O)Nn3cc([N+](=O)[O-])cn3)c2)cc1` here?
**A.** The inhibition was 50.9% (active).
